Compounds with a hit are over-represented: about 0.44% of the library has one in this group of screens.
EPAC1 ag: EPAC1 (human) agonism | EPAC1 agonist qHTS, biochemical assay; response scale: 100% = response to 6.5 mM cAMP | Potency, µM (top dose mostly 154 µM), inactives show at the highest dose activation, most hits filed as activators | actives 0.073% (n = 360,000); note: nearly all actives have a fitted effect of over 60% in size
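Normalized to 6.5 mM cAMP, activity reflects EPAC1-catalysed release of BODIPY-GDP from Rap1B, followed kinetically over 30 min at 480 nm excitation, 540 nm emission. Reaction contained 100 nM EPAC1, 250 nM Rap1B-BODIPY-GDP, 50 uM GDP.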
EPAC1 antag: EPAC1 (human) antagonism; AID 720709; EPAC1 GEF assay, Rap1b-BODIPY-GDP exchange fluorescence; O95398; actives 0.14% (n = 360,000); Potency, µM (series often up to 115 µM), for the others: top-dose activity change, negative = inhibition, actives largely listed as inhibitors;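 note: plate controls were vehicle for no effect and positive control for full effect; nearly all actives have a fitted effect of over 50% in size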
USP1-UAF1 inh: USP1/UAF1 (human) deubiquitinase inhibition | recombinant USP1/UAF1, Ub-Rhodamine cleavage fluorescence | Potency, µM (titrated, usually from 57.1 µM), inactives show at the top dose activity change, negative = inhibition, most hits filed as inhibitors | actives 0.23% (n = 390,000) | AID 743255; note: % is set by controls: 0 for no effect and ±100 for the full control effect; nearly all actives have a fitted effect of over 60% in size
Target sequence (O94782 whole entry, looked up): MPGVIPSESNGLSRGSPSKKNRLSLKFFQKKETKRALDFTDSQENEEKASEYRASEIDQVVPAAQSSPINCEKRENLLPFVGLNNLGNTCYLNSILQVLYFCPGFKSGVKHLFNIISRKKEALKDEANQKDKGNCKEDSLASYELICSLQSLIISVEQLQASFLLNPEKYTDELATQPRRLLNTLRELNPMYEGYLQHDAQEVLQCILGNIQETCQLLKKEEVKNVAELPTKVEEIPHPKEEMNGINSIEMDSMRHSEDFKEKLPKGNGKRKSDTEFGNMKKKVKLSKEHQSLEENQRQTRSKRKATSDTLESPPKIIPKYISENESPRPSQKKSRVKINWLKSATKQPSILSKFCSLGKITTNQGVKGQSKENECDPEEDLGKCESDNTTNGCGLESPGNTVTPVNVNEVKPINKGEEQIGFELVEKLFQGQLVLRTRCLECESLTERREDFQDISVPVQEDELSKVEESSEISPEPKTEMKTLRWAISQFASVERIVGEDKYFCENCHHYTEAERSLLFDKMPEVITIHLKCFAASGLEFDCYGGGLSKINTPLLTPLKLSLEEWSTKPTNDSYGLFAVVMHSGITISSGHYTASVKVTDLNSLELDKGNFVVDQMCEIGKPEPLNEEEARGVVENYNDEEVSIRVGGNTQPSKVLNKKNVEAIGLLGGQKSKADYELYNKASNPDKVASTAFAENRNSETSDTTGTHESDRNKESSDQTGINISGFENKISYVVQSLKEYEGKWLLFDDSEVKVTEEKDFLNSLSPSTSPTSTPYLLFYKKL
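USP1/UAF1 complex (1 nM) preincubated 15 min at room temperature with compound, then Ub-Rho substrate (150 nM final) added. Kinetic fluorescence at 480/540 nm over 6 reads at 60 s intervals; 50 mM HEPES pH 7.8, 0.5 mM EDTA, 0.1 mg/ml BSA, 1 mM TCEP, 0.01% Tween-20.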
EPAC2 agonist: activates human EPAC2 exchange factor; Q8WZA2; EPAC2 activation, biochemical qHTS; response scale: 100% = 6.5 mM cAMP response; Potency, µM (series often up to 154 µM), for inactives: at the top dose activation, most hits filed as activators; actives 0.079% (n = 360,000); AID 720711; note: nearly all actives have a fitted effect of over 50% in size
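Setup: EPAC2 100 nM, labeled Rap1B complex 250 nM, free GDP 50 uM. Compound titrations pinned in, brief spin, 5 min room temperature incubation. Kinetic fluorescence read over 30 min, normalized to 6.5 mM cAMP.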
EPAC2 antag: blocks human EPAC2 exchange factor. EPAC2 GEF exchange of Rap1B-BODIPY-GDP, fluorescence. Potency, µM (highest dose often 114 µM), inactives show top-dose activity, negative = inhibition, hits mostly inhibitors. Q8WZA2. actives 0.18% (n = 360,000). AID 720708; note: % is set by controls: 0 for no effect and ±100 for the full control effect; nearly all actives have a fitted effect of over 45% in size
Starred values were filed as active, the others as inactive; ? = inconclusive; . = no result given; [ ] = dose if it differs, or a comment. Calls come from the whole dose curve; as a rule, active = well fitted curve in the direction sought with a large enough effect; inconclusive = small, poorly fitted or top-dose-only effect, or another doubt; inactive = no such curve, though single readings can be large; an effect the other way counts as inactive or inconclusive. Potency is the fitted concentration of half-maximal effect.

SMILES	EPAC1 ag	EPAC1 antag	USP1-UAF1 inh	EPAC2 agonist	EPAC2 antag
COc1cc(NC(=O)c2cc3ccccc3o2)c(OC)cc1Br	3.9%	-4.4%	-2.4%	10µM*	4.3%
O=C(NN=Cc1ccc(O)c(O)c1)c1ccccc1	-1.4%	-8.3%	.	6.0%	0.8%
COc1cc(N(C)C)ccc1C=c1c2ccccc2n2c1cc(-c1ccccc1)[n+]2C	-6.6%	-22.3%	?	-2.7%	-26.1%
Cc1ccc(S(=O)(=O)N2[C@@H](c3ccc(C(C)(C)C)cc3)C(C(=O)O)=CC[C@H]2c2ccc(C(C)C)cc2)cc1	-47.7%	31.6µM*	?	-23.4%	39.8µM*
Cc1ccc(S(=O)(=O)CCC(=O)N(C)C2CCCCC2)cc1	-9.6%	5.1%	-5.1%	-3.1%	-0.1%
CC(=O)N(C(C)=O)N1C(=O)c2cccc3c(N4CCOCC4)ccc(c23)C1=O	112µM*	?	-16.6%	-105.5%	38.4%
O=C(NN=c1c(=O)c2ccccc2c1=O)c1ccccc1	3.5%	4.1%	31.6µM*	11.8%	8.6%
O=C1c2cccc3c(N4CCCCC4)ccc(c23)C(=O)N1c1ccccn1	-0.3%	2.3%	-22.1%	-9.5%	-18.0%[57.1 µM]
Cc1ccc(/C(C#N)=C\c2ccc(N3CCOCC3)o2)cc1	10.6%	-3.2%	25.1µM*	?	-0.4%
O=S(=O)(NCCc1c[nH]c2ccccc12)c1ccc(F)cc1	-8.2%	-14.8%	-16.1%	4.0%	-11.6%
CCc1cccc2cc3c(N)c(C(=O)Nc4ccc(S(=O)(=O)N5CCCC5)cc4)sc3nc12	-324.3%	50.1µM*	220.1%	-99.7%	56.2µM*
CCOC(=O)CC1C(=O)NCCN1C(=O)c1ccc(F)cc1F (stereo not drawn)	7.4%	-18.0%	-26.6%	-7.8%	0.3%
CNC(=O)C(=O)NCC1OCCN1S(=O)(=O)c1ccc(OC)c(OC)c1 (stereo not drawn)	-6.3%	-3.0%	-14.4%	-2.5%	0.8%
C=CCn1c(-c2ccc(S(=O)(=O)N3CCOCC3)cc2)csc1=Nc1ccccc1	1.6%	6.4%	-27.3%	7.94µM*	0.0%
CCOC(=O)c1nn(-c2ccccc2C)c(=O)c2c(N)scc12	-4.1%	-29.2%	?	4.8%	-2.8%
CCCCNc1ccc2c3c(cccc13)C(=O)N(CCCC)C2=O	79.4µM*	250.4%	25.1µM*	100µM*	183.3%
CCOC(=O)/C(=N\Nc1ccc(Br)cc1)N1CC(C)OC(C)C1 (stereo not drawn)	1.2%	-10.0%	-23.1%	4.2%	-15.7%
CN(C)S(=O)(=O)c1cccc(-c2nn(-c3ccccc3)cc2/C=C2\SC(=S)NC2=O)c1	5.5%	70.8µM*	?	-4.9%	-1.8%
C#Cc1ccc([C@@H]2C=C(C(=O)Nc3ccccc3)O[C@H](OCC)[C@H]2CCCO)cc1	-1.1%	-23.2%	-18.9%	3.5%	?
COc1cc(C=c2c3ccccc3n3c2cc(-c2ccccc2)[n+]3C)cc(OC)c1OC	14.1%	5.3%	2.24µM*	?	35.7%
Cc1ccc([C@@H]2CC=C(C(=O)O)[C@H](c3ccc(F)cc3)N2S(=O)(=O)c2ccc(C)cc2)cc1	7.2%	3.7%	-16.3%	15.0%	-1.9%
COc1cc(CCC(=O)Nc2ccc(C)c(S(=O)(=O)N3CCCCCC3)c2)cc(OC)c1OC	14.2%	-15.6%	-7.3%	15.6%	-13.7%
c1ccc(-n2nnnc2-n2ccnc2)cc1	-4.9%	-15.1%	-9.0%	10µM*	-0.6%
Cc1sc2c(c1C)c(=O)n(-c1ccc(Cl)cc1)c(=O)n2Cc1cc(=O)n2cc(Br)ccc2n1	.	.	1.5%	.	.
CC(C)O/C(=N/S(=O)(=O)c1ccc(Cl)cc1)c1ccccc1	1.6%	4.5%	-24.2%	14.2%	50.1µM*
SMILES	EPAC1 ag	EPAC1 antag	USP1-UAF1 inh	EPAC2 agonist	EPAC2 antag
CCOc1ccc(NC(=O)COC(=O)c2c[nH]c3ccccc23)cc1	7.9%	-3.9%	1.6%	2.1%	4.3%
Cc1[nH][nH]c(=O)c1C(c1c(C)[nH][nH]c1=O)c1cn(Cc2cccc3ccccc23)c2ccccc12	16.4%	89.1µM*	14.1µM*	6.2%	4.3%
N#Cc1c(SCC(=O)Nc2ccc(C(F)(F)F)cc2)sc2c(O)cc(=O)[nH]c12	-0.1%	0.9%	-12.0%	13.4%	0.6%
COc1ccc(/C=N/NC(=O)c2cc(O)c(O)c(O)c2)cc1Cn1cc([N+](=O)[O-])cn1	3.1%	31.6µM*	-15.8%	1.3%	-5.5%
CCc1ccc(OCc2cc(=O)n3cc(C)sc3n2)cc1	.	.	-22.8%	.	.
COc1ccc(C(=O)c2ccccc2)c2c(O)ccc(C(=O)c3ccccc3)c12	-14.1%	-1.0%	-7.4%	6.31µM*	5.1%
N#C/C(=C\c1cc(Br)c(O)c(Br)c1)c1nc2ccccc2c(=O)[nH]1	.	.	28.2µM*	.	.
COc1ccc(N(C(=O)c2ccco2)S(=O)(=O)c2cc(OC)ccc2OC)cc1	6.2%	-0.9%	-13.6%	10µM*	-11.3%
O=C(Cc1ccsc1)NNC(=O)c1ccccc1Cl	20.7%	-1.2%	-7.8%	9.6%	1.2%
CCOC(=O)c1[nH]c(C)c(C(=O)NC(C)(C)C)c1C	0.0%	-12.7%	-25.9%	6.31µM*	12.2%
COc1ccc(N(C(=O)c2ccco2)S(=O)(=O)c2ccc(F)cc2)cc1	14.2%	9.7%	-5.7%	9.4%	5.5%
COc1ccc(CN(Cc2ccco2)c2cnc(S(C)(=O)=O)nc2C(=O)Nc2ccc(C)c(C)c2)cc1	.	.	-9.7%	.	.
CCOC(=O)C1=C(C)N=c2s/c(=C\c3cccn3C)c(=O)n2C1c1cccc(OC)c1OC (stereo not drawn)	22.4%	3.5%	-16.4%	112µM*	16.6%
O=C1C(Cl)=C(N2CCC(C(=O)O)CC2)C(=O)c2ccccc21	9.2%	?	25.1µM*	10.1%	?
Cc1c(N=C2C=C(Br)C(=O)C(Br)=C2)c(=O)n(-c2ccccc2)n1C	-5.3%	-19.2%	?	-7.3%	0.8%
COC(=O)CCC(=O)OC1(C)C(=O)C2=CN(Cc3ccccc3)C(c3ccc(OC)cc3)=CC2=C(Br)C1=O (stereo not drawn)	0.7%	8.2%	?	-4.8%	0.1%
COc1ccccc1NC(=O)NC1(C)CCS(=O)(=O)C1 (stereo not drawn)	2.8%	2.0%	1.8%	1.4%	0.2%
Cc1ccc([C@@H]2CC=C(C(=O)O)[C@H](c3ccc(C(C)(C)C)cc3)N2S(=O)(=O)c2ccc(C)cc2)cc1	-24.3%	28.2µM*	?	-14.2%	?
CN(CC(=O)Nc1ccc(F)cc1)C(=O)COC(=O)C1CCN(c2ccc(C(F)(F)F)cn2)CC1	100µM*	-15.8%	-23.5%	-0.2%	-17.1%
CC(=O)Nc1ccc(S(=O)(=O)Nc2nccs2)cc1	0.9%	-2.1%	-12.0%	-1.7%	-11.0%
O=C(CSc1n[nH]c(-c2ccccc2)n1)c1ccc(O)c(O)c1	-1.5%	35.5µM*	-3.5%	10.1%	0.8%
Cc1ccc(S(=O)(=O)N2[C@@H](c3ccc(C(C)(C)C)cc3)C(C(=O)O)=CC[C@H]2c2cccs2)cc1	-4.0%	-16.2%	-12.5%	-9.0%	31.6µM*
O=c1oc2c3c4c(cc2c(C(F)(F)F)c1CCN1CCOCC1)CCCN4CCC3	?	99.9%	6.31µM*	112µM*	59.8%
CN(C)c1ccc(C=c2c3ccccc3n3c2cc(-c2ccc(Cl)cc2)[n+]3C)cc1	-30.2%	0.1%	-20.5%	6.7%	-7.1%
Cc1cn(C)c(CC(=O)Nc2ccc(F)cc2Cl)c1C(=O)O	.	.	-10.1%	.	.

Screening results (PubChem BioAssay)
